# Reference: PubChem BioAssay (NCI)
# The panel holds about 83,000 compounds, 20% with a hit somewhere; the sample as a whole holds those more often.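 Interpretation: 100, growth as untreated; towards 0, rising growth inhibition; 0, no net growth; 0 to -100, cell death. Compounds scoring below 10 were considered active.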 Unmarked numbers belong to inactive results. The source made the active and inactive calls.
# Experiments:
# Assay in all cases: NCI-60 one-dose screen, 48 h (100 = growth as untreated, 0 = no growth, -100 = all killed)
# Settings in all cases: 10 µM unless noted
# DU-145 prostate = test system: DU-145 prostate
# K-562 leukemia = test system: K-562 leukemia
# MALME-3M melanoma = test system: MALME-3M melanoma
# MDA-MB-231 breast = test system: MDA-MB-231 breast
# RXF 393 renal = test system: RXF 393 renal
# SF-268 CNS = test system: SF-268 CNS
# SF-295 CNS = test system: SF-295 CNS
# SF-539 CNS = test system: SF-539 CNS
# UACC-257 melanoma = test system: UACC-257 melanoma
# M14 melanoma = test system: M14 melanoma
# HCT-15 colon = test system: HCT-15 colon
# HT29 colon = test system: HT29 colon
# SNB-75 CNS = test system: SNB-75 CNS
# SNB-19 CNS = test system: SNB-19 CNS
# U251 CNS = test system: U251 CNS
# PC-3 prostate = test system: PC-3 prostate
# SK-MEL-5 melanoma = test system: SK-MEL-5 melanoma
# UACC-62 melanoma = test system: UACC-62 melanoma
# LOX IMVI melanoma = test system: LOX IMVI melanoma
# SK-MEL-28 melanoma = test system: SK-MEL-28 melanoma
SMILES,growth (DU-145 prostate),growth (K-562 leukemia),growth (MALME-3M melanoma),growth (MDA-MB-231 breast),growth (RXF 393 renal),growth (SF-268 CNS),growth (SF-295 CNS),growth (SF-539 CNS),growth (UACC-257 melanoma),growth (M14 melanoma),growth (HCT-15 colon),growth (HT29 colon),growth (SNB-75 CNS),growth (SNB-19 CNS),growth (U251 CNS),growth (PC-3 prostate),growth (SK-MEL-5 melanoma),growth (UACC-62 melanoma),growth (LOX IMVI melanoma),growth (SK-MEL-28 melanoma)
CCCCC#Cc1c(I)n(C2OC(CO[Si](C)(C)C(C)(C)C)C3OC(C)(C)OC32)c(=O)[nH]c1=O (stereo not given),74.1%,36.3%,60.6%,79%,-56.4% (active),98.4%,113%,88.1%,55.1%,76%,68.2%,69.3%,85.5%,97.6%,82.6%,84.4%,90.4%,81%,19.3%,68.9%
CCC(C)C(N)C(=O)NC(CC(C)C)C(=O)N1CCCC1C(=O)NC(Cc1c[nH]c2ccccc12)C(=O)NC(CCCCN)C(=O)NC(Cc1c[nH]c2ccccc12)C(=O)N1CCCC1C(=O)NC(Cc1c[nH]c2ccccc12)C(=O)NC(Cc1c[nH]c2ccccc12)C(=O)N1CCCC1C(=O)NC(Cc1c[nH]c2ccccc12)C(=O)NC(CCCNC(=N)N)C(=O)NC(CCCNC(=N)N)C(N)=O (stereo not given),98.4%,104%,122%,116%,110%,116%,144%,110%,97.8%,108%,106%,83.5%,105%,106%,112%,91.7%,104%,102%,98.5%,114%
Cn1ccnc1C(=O)/C=C/c1ccc(CC(=O)Nc2cc(F)c(F)c(F)c2)cc1,3% (active),12.6%,83.2%,6.11% (active),-15.6% (active),15.5%,51.5%,-19.5% (active),80.2%,62.7%,9.67% (active),10.7%,-3.33% (active),20.3%,8.83% (active),26.1%,62.5%,43.9%,-3.99% (active),93.5%
C=C(C)[C@@H]1CCC[C@]2(C(=O)OC)CC[C@]3(C)[C@@H](CC[C@@H]4[C@@]5(C)CCCNC(C)(C)[C@@H]5CC[C@]43C)[C@@H]12,105%,55.4%,79.6%,85.5%,90.9%,93.4%,104%,98.7%,98.9%,97%,93.1%,56.5%,91.7%,88.3%,94.1%,74.1%,90%,87.8%,97.8%,94.3%
COc1cc(-c2c(-c3ccccc3)c[nH]c2C(=O)NCCCO)c(OC)c2c1OCO2,111%,86.5%,108%,88.8%,93.5%,99.4%,101%,104%,106%,105%,107%,106%,92.9%,97.5%,104%,99.1%,99.1%,93.7%,99.5%,107%
Clc1ccc(C2=Nn3c(nnc3-c3cc(Cl)cc(Cl)c3Cl)SC2)cc1,-16.6% (active),12.4%,44.4%,65.3%,66.2%,35%,14.8%,72.9%,71.5%,11.7%,32.3%,6.41% (active),31.7%,32.8%,20.9%,20.2%,0.698% (active),31.9%,39.8%,62.1%
O=c1oc2ccccc2cc1-c1nn(-c2ccccc2)cc1/C=N/Nc1nc(-c2ccccc2)c(N=Nc2ccccc2)s1,76.8%,21.7%,77%,68.8%,98.1%,79.3%,70.9%,88.5%,86.5%,45.4%,41.9%,31.5%,26.6%,85.1%,47.6%,82.1%,79.7%,59.8%,70%,89%
COc1cc2c(cc1-c1c(C)noc1C)ncc1nc(C3CCOCC3)n(C3CCC(OC(F)F)CC3)c12 (stereo not given),73.2%,47.6%,44.1%,36.2%,59%,64.9%,53.5%,56.6%,47.7%,54.6%,33.2%,25.9%,12.9%,75.3%,75.8%,44.8%,27.2%,25.4%,24%,71.1%
COc1cc(C2CC(c3cccc(Nc4ccncc4)c3)=Nc3c(N)ncnc3N2)cc(OC)c1OC (stereo not given),88.3%,29.3%,83.7%,91%,94.2%,79%,95.5%,94.8%,88.2%,90.7%,88.3%,98.1%,83.8%,93.8%,77.7%,93.8%,93.7%,87.3%,91.3%,102%
COc1ccc(-c2ccc(-c3ccc(C(=N)N)o3)o2)cc1,6.23% (active),-9.69% (active),57.1%,8.3% (active),25.1%,39.8%,35.6%,23%,37.9%,35.1%,-7.49% (active),-9.08% (active),43.6%,15.5%,-29.3% (active),25.5%,25.6%,-61.1% (active),-58.1% (active),71.1%
O=C(/C=C/c1ccc([N+](=O)[O-])cc1)c1cccc(Nc2nc(Nc3ccccc3)nc(Nc3ccccc3)n2)c1,77.3%,60.8%,87.5%,70.9%,-39.7% (active),85.5%,79.7%,74.7%,98.7%,74.5%,68.6%,68.2%,52.4%,93.7%,58%,62.1%,62.8%,82.7%,67.9%,88.3%
OC1CSSC1Cn1cnc2c(Nc3ccc(F)c(Cl)c3)ncnc21 (stereo not given),85.8%,32.5%,65.1%,84.6%,114%,81.8%,106%,93.2%,82%,-65.9% (active),92.5%,83.2%,114%,90.4%,84.3%,80.5%,88.2%,16.3%,47.9%,78.3%
Cc1nc2sc(C(=O)Nc3ccccc3)c(N)c2cc1C(O)c1ccccc1 (stereo not given),18.1%,7.04% (active),60.8%,16.7%,40%,47.9%,4.69% (active),-5.44% (active),72.5%,20.3%,9.11% (active),11.9%,36.9%,23.5%,16.9%,21.6%,4.19% (active),34.6%,26.9%,65.7%
